Consider 40 compounds from PubChem BioAssay (NCATS).

Where “and” joins values, the source holds several entries; their conditions need not be identical. Equal entries are not always repeated. Unmarked numbers belong to inactive results. Inconclusive results are not listed. Calls of active or inactive are those of the source. Unless noted, the call rests on the fitted dose curve; in most records, active means well fitted curve in either direction with a large enough effect (not every such curve was filed as active); inconclusive means small, poorly fitted or top-dose-only effect, or another doubt; inactive means flat fitted curve, though single readings scatter.

Glucocorticoid receptor (Homo sapiens), sequence (P04150 whole entry, looked up, the tested form may be a part): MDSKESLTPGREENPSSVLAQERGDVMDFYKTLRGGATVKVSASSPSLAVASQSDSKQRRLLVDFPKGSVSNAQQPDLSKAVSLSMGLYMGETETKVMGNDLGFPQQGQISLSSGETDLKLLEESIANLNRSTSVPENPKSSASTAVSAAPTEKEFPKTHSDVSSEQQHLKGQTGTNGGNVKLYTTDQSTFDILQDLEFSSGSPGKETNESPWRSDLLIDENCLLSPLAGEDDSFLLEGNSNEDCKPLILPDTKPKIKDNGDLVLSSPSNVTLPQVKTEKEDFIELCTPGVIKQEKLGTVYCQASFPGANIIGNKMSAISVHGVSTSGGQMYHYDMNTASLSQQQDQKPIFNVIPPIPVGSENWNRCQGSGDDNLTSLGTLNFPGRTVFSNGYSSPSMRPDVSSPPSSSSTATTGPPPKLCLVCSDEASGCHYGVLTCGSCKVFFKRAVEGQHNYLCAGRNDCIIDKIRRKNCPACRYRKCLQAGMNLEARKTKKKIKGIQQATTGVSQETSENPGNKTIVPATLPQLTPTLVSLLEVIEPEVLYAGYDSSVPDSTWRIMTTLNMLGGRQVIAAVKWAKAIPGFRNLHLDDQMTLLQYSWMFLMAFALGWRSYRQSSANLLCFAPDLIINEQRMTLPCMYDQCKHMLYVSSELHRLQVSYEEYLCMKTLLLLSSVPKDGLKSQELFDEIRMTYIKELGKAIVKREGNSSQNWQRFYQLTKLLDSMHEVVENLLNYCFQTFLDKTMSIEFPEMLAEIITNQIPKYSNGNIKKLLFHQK

In the first experiment the target is Glucocorticoid receptor (Homo sapiens) (UniProt P04150). The experiment is described as follows: GR-EFC Redistribution (AID 451; calls by dose curve; further: potency means the concentration at half of the fitted maximal effect). The conditions noted are these: CHO-K1 GR-EFC translocation, beta-gal luminescence, 2 h. Summed up:
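CHO-K1 cells expressing nuclear EA and GR-ED fragments of b-gal; compounds titrated up to 46 uM final, 2 h at 37 C. GR nuclear translocation read as complemented b-gal luminescence after 1 h RT detection.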
On to `Cc1ccc(O)cc1` (tested in a mixture with another compound), for which the Potency is greater than 9.22 µM.

With `CCCOC(=O)[C@@H]1[C@@H](C(=O)O)[C@H]2CC[C@@H]1O2`, the Potency was greater than 9.22 µM.

`O=C(O)C(Oc1nc(=S)[nH]c(=S)[nH]1)(c1ccc(Cl)cc1)c1ccc(Cl)cc1`: the Potency is greater than 9.22 µM.

As to `O=C(Nc1ccc([As](=O)(O)O)cc1)Nc1cccc(Cl)c1Cl`, the Potency is greater than 9.22 µM.

For `C[C@@]12CC[C@H]3[C@@H](CC=C4C[C@H](OS(=O)(=O)O)CC[C@]43C)[C@H]1CCC2=O`, the Potency was greater than 46 µM.

As for `CCOC(=O)[C@@H]1[C@@H]2c3ccccc3-c3ccccc3[C@H]2C[C@H]1O`, the Potency was greater than 9.22 µM.

With `CN(C)CCC(C#N)(c1ccccc1)c1ccccc1`, the Potency was greater than 9.22 µM.

Take `COC(=O)c1c(C)ccc2c(O)c3c(cc12)C(=O)c1c2c(cc(O)c1C3=O)[C@@]1(C)O[C@@](C)(O2)[C@@H](O)[C@H](N(C)C)[C@H]1O`: the Potency was greater than 9.22 µM.

With `C[N+]1(C)C2CC[C@H]1CC(OC(=O)[C@@H](CO)c1ccccc1)C2` (stereo partly specified), the Potency was greater than 9.22 µM.

For the compound `COc1ccc2c(c1O)-c1cccc3c1[C@H](C2)N(C)CC3`, the Potency is greater than 46 µM.

As for `O=C(N1CCOCC1)C1(c2ccccc2)CCNCC1`, the Potency is greater than 9.22 µM.

For the compound `COc1cc([C@@H](O)CN)ccc1O`, the Potency is greater than 46 µM.

Consider `CC(=O)c1c(O)c(C)c(O)c(Cc2c(O)c3c(c(C(=O)/C=C\c4ccccc4)c2O)OC(C)(C)C=C3)c1O`, for which the Potency is greater than 46 µM.

With `O=C(O)C(C(=O)O)P(=S)(S)c1ccccc1` (stereo unspecified), the Potency is greater than 9.22 µM.

Regarding `O=C(O)[C@H]1[C@H](C(=O)O)[C@H]2CC[C@@H]1O2`, the Potency was greater than 46 µM.

As to `c1cncc(CNCCN2CCNCC2)c1`, the Potency is greater than 9.22 µM.

Consider `CN[C@H]1[C@H](C)O[C@@H](O[C@@H]2C/C=C(/C)C/C(C)=C\C=C/CC[C@@H](C)CNC(=O)/C=C\C=C/[C@H]2C)C[C@@H]1O`, for which the Potency is greater than 9.22 µM.

As to `COc1ccc2c(c1)[C@]13CCCC[C@@H]1[C@H](C2)NCC3`, the Potency is greater than 46 µM.

For the compound `C[C@@]12CC[C@H](O)C[C@@H]1CC[C@@H]1[C@@H]2CC[C@@]2(C)[C@@H](C3=CC(=O)OC3)[C@H](O)C[C@]12O`, the Potency was greater than 9.22 µM.

For `O=C(C[C@H](c1ccccc1)c1c(O)c2ccccc2oc1=O)c1ccccc1`, the Potency was greater than 9.22 µM.

Consider `COc1ccc(C[C@@H]2NC[C@H](O)[C@@H]2OC(C)=O)cc1`, for which the Potency is greater than 20.6 µM.

Consider `CO[C@@H]1CC=C2CCN3CCC4=C(CC(=O)OC4)[C@]23C1`, for which the Potency was greater than 46 µM.

Turning to `Cc1ccc(NC(=[OH+])c2cc3ccccc3cc2O)c(C)c1.Cc1ccc(NC(=[OH+])c2cc3ccccc3cc2O)c(C)c1.[Ni]`, the Potency is greater than 9.22 µM.

In the case of `CCNC(=O)[C@@H]1O[C@@H](n2cnc3c(N)ncnc32)[C@@H](O)[C@H]1O`, the Potency is greater than 46 µM.

Turning to `C[C@]12CC[C@@H]3[C@H](CCC4=CC(=O)CC[C@]43C)[C@]1(O)CC[C@@]2(O)C(=O)CO`, the Potency is greater than 9.22 µM.

Regarding `C[C@H](CC(C#N)(c1ccccc1)c1ccccc1)N1CCCCC1`, the Potency is greater than 9.22 µM.

Consider `COc1cc2ccccc2c2cc([N+](=O)[O-])oc12`, for which the Potency was greater than 9.22 µM.

In the case of `CC(C)N[C@@H](C)Cc1ccc(I)cc1`, the Potency was greater than 46 µM.

Consider `O=S(=O)(NCCO)c1cc[c]([Sb](=[O])([OH])[OH])cc1`, for which the Potency is greater than 9.22 µM.

Consider `NC(=O)CN1C[C@@H](O)CC1=O`, for which the Potency is greater than 46 µM.

For `CCSCC[C@H](N)C(=O)O`, the Potency was greater than 9.22 µM.

As for `O=C(O)C(O)(c1ccc(-c2ccccc2)cc1)c1ccc(-c2ccccc2)cc1`, the Potency is greater than 9.22 µM.

Regarding `O=C(O)C[O][Sb][O]CC(=O)O`, the Potency was greater than 9.22 µM.

`Nc1c(C(=O)Nc2ccc([As](=O)(O)O)cc2)cnc2nnnn12`: the Potency was greater than 9.22 µM.

Take `C[Se]C[C@@H](N)C(=O)O`: the Potency is greater than 46 µM.

With `CN(C)[C@@H]1C(=O)C(C(N)=O)=C(O)[C@]2(O)C(=O)C3=C(O)c4c(O)cccc4[C@](C)(O)[C@H]3C[C@@H]12`, the Potency is greater than 9.22 µM.

Consider `CN(C)CCCNc1c2c(nc3ccc(Cl)cc13)CCCC2`, for which the Potency was greater than 9.22 µM.

The target of another experiment is Mitogen-activated protein kinase 10 (Mus musculus) (UniProt Q61831). Nature of the experiment: JNK3 AlphaScreen Assay (AID 530).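 Further: kinase came from lysate of stimulated human HepG2 cells; signal reports phosphorylation of biotinylated GST-cJun 1-79 at Ser73 with 10 µM ATP; on the % scale 0 is the no-effect control and ±100 the full control effect.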 Particulars: JNK3 lysate, c-Jun phosphorylation; series mostly up to 57.1 µM. An outline of the steps:
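qHTS format: compounds tested as titrations against IL-1beta/TNF-alpha-activated HepG2 lysate JNK3 with biotin-GST-cJun substrate and 10 uM ATP at room temperature. Loss of anti-phospho-cJun AlphaScreen signal indicates inhibition.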
Turning to `Cc1ccc(O)cc1` (tested in a mixture with another compound), the activity change, negative = inhibition is 1.19% [at 11.4 µM].

Turning to `CCCOC(=O)[C@@H]1[C@@H](C(=O)O)[C@H]2CC[C@@H]1O2`, the activity change, negative = inhibition was 6.67% [at 11.4 µM].

`O=C(O)C(Oc1nc(=S)[nH]c(=S)[nH]1)(c1ccc(Cl)cc1)c1ccc(Cl)cc1`: the activity change, negative = inhibition is 5.45% [at 11.4 µM].

Take `O=C(Nc1ccc([As](=O)(O)O)cc1)Nc1cccc(Cl)c1Cl`: the activity change, negative = inhibition was 0.483% [at 11.4 µM].

Turning to `C[C@@]12CC[C@H]3[C@@H](CC=C4C[C@H](OS(=O)(=O)O)CC[C@]43C)[C@H]1CCC2=O`, the Potency result was “inactive”.

Regarding `CCOC(=O)[C@@H]1[C@@H]2c3ccccc3-c3ccccc3[C@H]2C[C@H]1O`, the activity change, negative = inhibition is -2.11% [at 11.4 µM].

As for `CN(C)CCC(C#N)(c1ccccc1)c1ccccc1`, the activity change, negative = inhibition was 2.05% [at 11.4 µM].

As for `COC(=O)c1c(C)ccc2c(O)c3c(cc12)C(=O)c1c2c(cc(O)c1C3=O)[C@@]1(C)O[C@@](C)(O2)[C@@H](O)[C@H](N(C)C)[C@H]1O`, the activity change, negative = inhibition was -7.99% [at 11.4 µM].

Turning to `COc1ccc2c(c1O)-c1cccc3c1[C@H](C2)N(C)CC3`, the Potency entry was “inactive”.

Turning to `COc1cc2c(cc1OC)[C@@]13CCN4C=C5CCO[C@H]6CC(=O)N2[C@@H]1[C@@H]6[C@H]5C[C@H]43`, the activity change, negative = inhibition was 3.62% [at 11.4 µM].

As for `O=C(N1CCOCC1)C1(c2ccccc2)CCNCC1`, the activity change, negative = inhibition is 3.92% [at 11.4 µM].

For the compound `COc1cc([C@@H](O)CN)ccc1O`, the Potency entry was “inactive”.

Regarding `CC(=O)c1c(O)c(C)c(O)c(Cc2c(O)c3c(c(C(=O)/C=C\c4ccccc4)c2O)OC(C)(C)C=C3)c1O`, the Potency result was “inactive”.

As for `O=C(O)C(C(=O)O)P(=S)(S)c1ccccc1` (stereo unspecified), the activity change, negative = inhibition is 2.73% [at 11.4 µM].

Consider `O=C(O)[C@H]1[C@H](C(=O)O)[C@H]2CC[C@@H]1O2`, for which the Potency result was “inactive”.

In the case of `c1cncc(CNCCN2CCNCC2)c1`, the activity change, negative = inhibition was 1.33% [at 11.4 µM].

Consider `CN[C@H]1[C@H](C)O[C@@H](O[C@@H]2C/C=C(/C)C/C(C)=C\C=C/CC[C@@H](C)CNC(=O)/C=C\C=C/[C@H]2C)C[C@@H]1O`, for which the activity change, negative = inhibition was 1.47% [at 11.4 µM].

`N=C(N)SCc1ccc(Cl)c2ccccc12` (tested in a mixture with another compound): the activity change, negative = inhibition was 3.26% [at 11.4 µM] and 4.92% [at 11.4 µM].

As to `COc1ccc2c(c1)[C@]13CCCC[C@@H]1[C@H](C2)NCC3`, the Potency entry is “inactive”.

For the compound `C[C@@]12CC[C@H](O)C[C@@H]1CC[C@@H]1[C@@H]2CC[C@@]2(C)[C@@H](C3=CC(=O)OC3)[C@H](O)C[C@]12O`, the activity change, negative = inhibition was 1.8% [at 11.4 µM].

In the case of `O=C(C[C@H](c1ccccc1)c1c(O)c2ccccc2oc1=O)c1ccccc1`, the activity change, negative = inhibition is -4.41% [at 11.4 µM].

For `COc1ccc(C[C@@H]2NC[C@H](O)[C@@H]2OC(C)=O)cc1`, the Potency result was “inactive”.

On to `CO[C@@H]1CC=C2CCN3CCC4=C(CC(=O)OC4)[C@]23C1`, for which the Potency result is “inactive”.

As to `Cc1ccc(NC(=[OH+])c2cc3ccccc3cc2O)c(C)c1.Cc1ccc(NC(=[OH+])c2cc3ccccc3cc2O)c(C)c1.[Ni]`, the activity change, negative = inhibition is 1.02% [at 11.4 µM].

In the case of `Nc1cccc(Cl)c1`, the Potency result was “inactive”.

As to `CCNC(=O)[C@@H]1O[C@@H](n2cnc3c(N)ncnc32)[C@@H](O)[C@H]1O`, the Potency entry is “inactive”.

`C[C@]12CC[C@@H]3[C@H](CCC4=CC(=O)CC[C@]43C)[C@]1(O)CC[C@@]2(O)C(=O)CO`: the activity change, negative = inhibition is 4.11% [at 11.4 µM].

Regarding `C[C@H](CC(C#N)(c1ccccc1)c1ccccc1)N1CCCCC1`, the activity change, negative = inhibition was 1.28% [at 11.4 µM].

Take `COc1cc2ccccc2c2cc([N+](=O)[O-])oc12`: the activity change, negative = inhibition is 16.5% [at 11.4 µM].

Turning to `CC(C)N[C@@H](C)Cc1ccc(I)cc1`, the Potency result is “inactive”.

On to `O=S(=O)(NCCO)c1cc[c]([Sb](=[O])([OH])[OH])cc1`, for which the activity change, negative = inhibition is 1.82% [at 11.4 µM].

As for `NC(=O)CN1C[C@@H](O)CC1=O`, the Potency entry is “inactive”.

As for `CCSCC[C@H](N)C(=O)O`, the activity change, negative = inhibition is 3.04% [at 11.4 µM].

On to `O=C(O)C(O)(c1ccc(-c2ccccc2)cc1)c1ccc(-c2ccccc2)cc1`, for which the activity change, negative = inhibition is 1.15% [at 11.4 µM].

As to `O=C(O)C[O][Sb][O]CC(=O)O`, the activity change, negative = inhibition was 1.01% [at 11.4 µM].

On to `Nc1c(C(=O)Nc2ccc([As](=O)(O)O)cc2)cnc2nnnn12`, for which the activity change, negative = inhibition is 0.733% [at 11.4 µM].

`C[Se]C[C@@H](N)C(=O)O`: the Potency result is “inactive”.

Take `CN(C)[C@@H]1C(=O)C(C(N)=O)=C(O)[C@]2(O)C(=O)C3=C(O)c4c(O)cccc4[C@](C)(O)[C@H]3C[C@@H]12`: the activity change, negative = inhibition was -5.55% [at 11.4 µM].

Turning to `CN(C)CCCNc1c2c(nc3ccc(Cl)cc13)CCCC2`, the activity change, negative = inhibition is 3.7% [at 11.4 µM].
